SW480 rereplic – A quantitative high throughput screen for small molecules that induce DNA re-replication in SW480 colon adenocarcinoma cells. Potency, µM (series often up to 46.1 µM), inactives show at the top dose re-replication activation, actives largely listed as activators. AID 624297, 2012. SW480 DNA re-replication, Hoechst DNA content imaging, 48 h. actives 1.8% (n = 340,000); also: potency is read from the fitted curve at half-maximal effect; % of control where 0% means no effect; nearly all actives have a fitted effect of over 55% in size
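Readout is total intensity of Hoechst-stained nuclei, excited at 405 nm and collected at 500-530 nm. Compound treatment lasted 48 hr at 37 C in 5% CO2 before staining.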
TDP1 cell noCPT – qHTS for Inhibitors of human tyrosyl-DNA phosphodiesterase 1 (TDP1): qHTS in cells in absence of CPT; actives 15% (n = 420,000); DT40 Tdp1-/- hTDP1 cells, no CPT, ATP luminescence, 48 h; Potency, µM (doses to about 46.2 µM), for inactives: at the highest dose activity change, negative = growth inhibition, usual class: inhibitors; AID 686978, 2013; also: potency is read from the fitted curve at half-maximal effect; % is scaled to controls: 0 for no effect and ±100 for the full control effect; nearly all actives have a fitted effect of over 55% in size
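Readout: luminescence from CellTiter-Glo after 30 min in the dark at RT. Cells: DT40 Tdp1-/- with stable hTDP1, 400/well. Exposure: compounds alone, ≥48 hr, 37 °C.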
BCR signal inh – qHTS Assay to Find Inhibitors of Chronic Active B-Cell Receptor Signaling; actives 0.05% (n = 340,000); Potency, µM (titrated, usually from 46.1 µM), for inactives: at the top dose activity change, negative = inhibition, hits mostly inhibitors; ABC-DLBCL IkBa-CBG/CBR reporter, luminescence ratio, 4 h; AID 493014, 2011; active = well fitted inhibition curve with a large enough effect in the signal ratio, with a control signal flat, not every such curve was filed as active; inconclusive = small, poorly fitted or top-dose-only effect, or effect the other way, or a change in a side signal; the % refers to the signal ratio;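 also: potency is read from the fitted curve at half-maximal effect; plate controls were basal doxycycline-induced cells for no effect and cells given 10 µM MG132 for full effect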
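TMD8 ABC-DLBCL cells carrying doxycycline-inducible green luciferase fused to IkappaBalpha plus unfused red luciferase were exposed to compounds (up to 46 uM) for 4 hrs at 37C. Activity came from the overlap-corrected green/red luminescence ratio.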
DT40 TDP1 CPT – qHTS for Inhibitors of human tyrosyl-DNA phosphodiesterase 1 (TDP1): qHTS in cells in presence of CPT | chicken DT40 Tdp1-/-;hTDP1 cells + 20 nM CPT, ATP luminescence, 48 h | Potency, µM (series often up to 46.2 µM), for the others: at the top dose activity change, negative = growth inhibition, actives largely listed as inhibitors | actives 12% (n = 420,000) | AID 686979, 2013; also: potency is read from the fitted curve at half-maximal effect; % is scaled to controls: 0 for no effect and ±100 for the full control effect; nearly all actives have a fitted effect of over 55% in size
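Chicken DT40 Tdp1-/- cells complemented with human TDP1, 400 cells/well, exposed to compounds plus 20 nM camptothecin for at least 48 h at 37 C; viability read as ATP content by CellTiter-Glo luminescence.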
MCF10A rerep – A quantitative high throughput screen for small molecules that induce DNA re-replication in MCF 10a normal breast cells. MCF 10A DNA re-replication, Hoechst nuclear intensity, 48 h. Potency, µM (series often up to 46.1 µM), for inactives: top-dose activity, positive = re-replication, most hits filed as activators. actives 2.9% (n = 350,000). AID 624296, 2012; also: potency is read from the fitted curve at half-maximal effect; % of control where 0% means no effect; nearly all actives have a fitted effect of over 50% in size
IL1B secr inh – qHTS for Inhibitors of Inflammasome Signaling: IL-1-beta AlphaLISA Primary Screen; THP-1 LPS/ATP IL-1B secretion, AlphaLISA, 16 h; hits give low values; activity change, % at 57.5 µM; actives 4.7% (n = 360,000); AID 743279, 2014; in the data active = activity change below about -50%; inconclusive = mostly about -30% to -49%; also: % is scaled to controls: 0 for no effect and ±100 for the full control effect
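Secreted IL-1B measured by AlphaLISA bead assay after 16 h compound exposure of THP-1 cells; compounds (final up to 57.5 uM) added 1 h before LPS (250 ng/mL) and ATP (1.25 mM) stimulation; lower signal means less secretion.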
The depositor's hits bear a star; ? = inconclusive; nt = not tested or not shown; [ ] = dose if it differs, or a comment. Hits are enriched below; roughly 19% of the tested compounds scored in any of these assays. Unless noted, calls follow the shape of the dose curve; as a rule, active = well fitted curve in the direction sought with a large enough effect; inconclusive = small, poorly fitted or top-dose-only effect, or another doubt; inactive = no such curve, though single readings can be large; an effect the other way counts as inactive or inconclusive.

SMILES	SW480 rereplic	TDP1 cell noCPT	BCR signal inh	DT40 TDP1 CPT	MCF10A rerep	IL1B secr inh
O=S(=O)(c1ccccc1F)N1CCC(Oc2ccc(-n3cnnn3)cc2)CC1	-1%	23µM*	-10%	?	-1%	-1
Cc1ccccc1Nc1nc(NCc2ccco2)c2ccccc2n1	?	3.7µM*	?	5.8µM*	?	-102*
O=C(c1cnn2c(C(F)F)cc(-c3ccccc3)nc12)N1CCOCC1	-15%	8%	5%	-23%	6%	7
C=CCOc1cccc(C(=O)/C=C2/C(=O)Nc3ccccc32)c1	?	6.5µM*	?	7.3µM*	5.8µM*	?
Cc1cccn2c(=O)c3cc(C(=O)NCc4ccco4)c(=N)n(CCOCCO)c3nc12	?	?	-1%	-32%	?	-57*
CCOC(=O)c1cc(-c2ccccc2)sc1NC(=S)Nc1cc(C)ccn1	-8%	10µM*	-4%	?	2%	0
OC(CNc1ncnc2sccc12)c1ccccc1 (configuration not stated)	-7%	5.2µM*	?	4.1µM*	?	-24
COc1cccc(CN2CCN(C3CCN(c4ccccc4F)CC3)CC2CCO)c1 (configuration not stated)	5%	?	-9%	?	7%	-8
Cc1cc(C)c2sc(N(CCN(C)C)C(=O)CCS(=O)(=O)c3ccccc3)nc2c1	27%	18µM*	-3%	23µM*	?	-14
CCN1CCN(Cc2ccc(C(=O)Nc3ccc(C)c(NCc4cnc(NC(=O)OC)cn4)c3)cc2C(F)(F)F)CC1	-5%[9.22 µM]	-30%	9%	?	6%	-16
CN(C)c1ncc2ncc(=O)n(C3CC3)c2n1	nt	-30%	nt	?	nt	nt
Cc1ccc(F)cc1C(=O)N1CCCC1(C)C(=O)NCC(C)C (configuration not stated)	nt	-10%	nt	0%	nt	22
COc1ccc(N(CC(O)Cn2c3ccccc3c3ccccc32)S(=O)(=O)c2ccccc2)cc1 (configuration not stated)	?	?	?	?	5%	-23
CCOC(=O)c1ccccc1NC(=O)CSc1ccc(-c2sc(C)nc2C)nn1	nt	12µM*	nt	15µM*	nt	nt
O=C1[C@H](Cc2ccccc2)NCC=CC[C@@H](c2ccco2)N1Cc1ccccc1	-8%	?	nt	?	2%	-4
COc1ccc2[nH]cc(CCNC(C)=O)c2c1	?	3%	nt	-6%	-3%	7
O=C1CCCCCC[C@@H](O)[C@H](O)C[C@H](c2ccccc2)O1	nt	-28%	nt	-11%	nt	16
CCn1nc(C)c(CN2CCC(C(=O)Nc3cccc(-c4cccc(Cl)c4)c3)CC2)c1C	?	?	?	?	-1%	-18
O=C(Nc1nc(-c2ccc(Cl)s2)cs1)c1ccco1	7%	?	3%	?	?	-84*
CC(C)(C)C(C(=O)n1cccc1C#N)c1ccccc1 (configuration not stated)	-6%	-16%	1%	?	-17%	34
COC(=O)C1CC(O)C(O)C(O)C1 (configuration not stated)	-39%	-3%	nt	-3%	5%	20
O=C(Nc1ccccn1)C1CCN(C(=O)Nc2ccccc2)CC1	-5%	-5%	0%	-19%	-2%	17
CCCSc1nc2cc(OC)c(OC)cc2c(=N)n1CCCN1CCOCC1	12%	23µM*	14%	16µM*	6%	-52*
CNC(=O)/C(C#N)=C/c1cc(C)n(-c2ccc(N3CCOCC3)cc2)c1C	4%	?	9%	3.3µM*	2%	28
CC(C)(C)c1ccc(-c2nnc(SCCC#N)n2C2CCCC2)cc1	?	18µM*	?	18µM*	17%	-51*
SMILES	SW480 rereplic	TDP1 cell noCPT	BCR signal inh	DT40 TDP1 CPT	MCF10A rerep	IL1B secr inh
CC(=O)CSc1ncnc2scc(-c3ccc(F)cc3)c12	3%	-1%	-18%	0%	-1%	17
Cc1c([N+](=O)[O-])cnc(Sc2ccccc2)c1[N+](=O)[O-]	?	9.2µM*	nt	?	?	-16
CCN1CCN(CCc2nc3cc(NC(=O)COc4ccccc4)ccc3n2C)CC1	4%	24%	0%	8%	11%	0
CS(=O)c1ccccc1-c1nc(-c2cccc(Cl)c2)no1 (configuration not stated)	-10%	16µM*	5%	?	12%	-29
COc1ccc(/C=N/NC(=O)CCC(=O)Nc2ccc(F)cc2)c(OC)c1	-13%	7%	-5%	-2%	3%	-16
Cc1ccc(Cn2c(C(CO)Nc3nc(-c4ccc(F)cc4)cs3)nc3ccccc32)cc1 (configuration not stated)	18%	16µM*	nt	?	?	-69*
CC(=O)Nc1ccc(C(=O)Nc2cccc(S(=O)(=O)N(C)c3ccccc3)c2)cc1	-23%	?	-2%	18µM*	5%	8
CCCn1c2ccccc2c2nnc(SC(CC)C(=O)Nc3sc4c(c3C#N)CCCC4)nc21 (configuration not stated)	0%	?	?	?	22%	88

Screening results (PubChem BioAssay)
